From the OligoGym collection
Also: reference of the scale not given here.

These sequences were tested against FPGT-TNNI3K (assay: pooled miR-30 sensor sort-seq; sequence = guide strand). Details: shRNA.
TTCTTTTTCCTTGATCTGCAGG showed a sensor-assay potency score (higher = more potent) of -0.729.
TTTTATTTCTGCATCGTCCTTT was tested, and the sensor-assay potency score (higher = more potent) was 0.923.
For TAACATATGATTCACTGACTTT, the sensor-assay potency score (higher = more potent) was -0.697.
TTGAGCATTCACATCTGCTTTG gave a sensor-assay potency score (higher = more potent) of -0.576.
For TTGACTAGGTCAATGCTCTTGC, the sensor-assay potency score (higher = more potent) was 0.745.
Work on TTAATTTAGACTGCAAATCAAG yielded a sensor-assay potency score (higher = more potent) of -1.11.
For TTTATTTCTGCATCGTCCTTTA, the sensor-assay potency score (higher = more potent) was -0.351.
TTTGACTAGGTCAATGCTCTTG showed a sensor-assay potency score (higher = more potent) of -0.0852.
Sequence TATCTTGAGCATTCACATCTGC has a sensor-assay potency score (higher = more potent) of 0.666.
TTACATTTACATCAGCACCAAA was tested, and the sensor-assay potency score (higher = more potent) was -1.01.

The sequences below were run against FRMD4B in the same assay as above. Details: shRNA.
TTGTCATCTAATTTGAACGCAG was tested, and the sensor-assay potency score (higher = more potent) was -0.725.
For TTGAAACTGAAATCCTTCGTGG, the sensor-assay potency score (higher = more potent) was 0.853.
In the case of TTTGCTTTGCTTCCGGTCCAAG, the sensor-assay potency score (higher = more potent) is reported as -1.02.
In the case of TAGAAGTTTGGGCTGAACCAGC, the sensor-assay potency score (higher = more potent) is reported as -0.701.
In the case of TTCCATTGGAATAACTTCCGAG, the sensor-assay potency score (higher = more potent) is reported as 0.389.
Work on TAGACATTGCCATAGCAGCTGG yielded a sensor-assay potency score (higher = more potent) of -0.855.
In the case of TTACTTGCCATGATGAACTGAC, the sensor-assay potency score (higher = more potent) is reported as 0.412.
